Rows were chosen to be rich in hits. Some 1.4% of all compounds tested hit in one or more screens of this group.
V-ATPase pHluor: regulators of yeast V-ATPase proton pumping, primary screen, pHLuorin cytosolic pH fluorescence; actives 0.37% (n = 350,000); response, % at 10 µM; S. cerevisiae; in the data active = response mostly above about 7.3%, no sharp cut-off; inactive = mostly below about 5.4%; also: actives read high
H9c2 protect: cardioprotection against H2O2-induced cell death, primary screen, uHTS, H9c2 cells, ATPLite luminescence | protection from H2O2 cell death, % at 20 µM | H9c2 cardiomyocytes, H2O2 injury protection, 2 h | actives 0.63% (n = 360,000);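 active = compounds giving at least 50% protection of heart cells from peroxide-induced death in the single-dose screen, raw or plate-pattern-corrected value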
beta cell repl: inducers of MIN6 beta-cell proliferation, primary screen, ATP luminescence, uHTS | actives 0.29% (n = 330,000) | proliferation, % at 10 µM | MIN6 cells proliferation, ATPlite luminescence, 48 h; cells starved in 0.2% serum; 100% = growth in 10% serum;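 active = compounds whose signal lies at least 3.5 SD above the mean of all wells on their plate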
p-CIP stab down: p/CIP-EGFP fusion destabilizers, primary screen, fluorescence, F442A cells; Q05BA5; decrease of EGFP signal, % at 10 µM; 16 h; actives 0.01% (n = 290,000);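 active = EGFP signal decrease of at least 30% at 10 µM or well 3 SD below plate mean, unless failing retest; inactive = the rest, including hits failing retest or dose response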
Yeast superoxide: reduction of superoxide in aged yeast, primary screen, HTS; S. cerevisiae aged cells, superoxide DHE fluorescence; active compounds read low; superoxide response (% of plate mean), % at 10 µM; actives 0.18% (n = 330,000); AID 2690, 2010;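 active = superoxide response under a set limit, about three screen SD below normal, cut at about 65% in these data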;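 also: yeast aged for seven days with compound at 30 °C before DHE staining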
HSV replic up: enhancers of HSV replication in host cells, fold increase, host cell viability | HSV replication augmentation in cells | maximum fold increase | actives 0.005% (n = 220,000) | AID 1956, 2009; in the data active = maximum fold increase above about 1.5; tested in PC3 cells
Of the large screens only hits and unclear results are named; the others gave an inactive call.

CC(=O)Nc1ccc2c(c1)[nH]c(=O)c1ccccc12	H9c2 protect 75.0 (no result: beta cell repl, p-CIP stab down, Yeast superoxide, HSV replic up)
COc1ccc(Cl)cc1NC(=O)CN(C)C(=O)Cc1n[nH]c(=O)c2ccccc12	H9c2 protect 100.4 (no result: p-CIP stab down, HSV replic up)
O=C(CCCN1C(=O)NC2(CCCC2)C1=O)Nc1ccc(Cl)c(S(=O)(=O)N2CCOCC2)c1	none (no result: p-CIP stab down, Yeast superoxide, HSV replic up)
O=[N+]([O-])c1ccc2nc(N3CCCC3)sc2c1	none (no result: HSV replic up)
Cc1nc(C(F)(F)F)ccc1C(=O)N1CCC1(C)C(=O)Nc1ccc2c(c1)OCO2 (configuration not stated)	none (no result: V-ATPase pHluor, beta cell repl, p-CIP stab down, Yeast superoxide, HSV replic up)
CCOC(=O)N1CCC(N2C(=O)c3ccc(C(=O)Nc4ccc(OC)cc4)cc3C2=O)CC1	none (no result: HSV replic up)
O=C(c1ccc(Br)o1)N1CCN(c2ccc3nnc(-c4ccc(F)cc4)n3n2)CC1	H9c2 protect 51.9
COc1ccc(OC)c(-c2cc(C(=O)N3CCN(c4ccccc4)CC3)no2)c1	V-ATPase pHluor 18.5
C[C@@H](OC(=O)c1[nH]cnc1C(=O)NCc1ccc(CNC(=O)OC(C)(C)C)cc1)c1ccccc1	H9c2 protect 59.3 (no result: p-CIP stab down, HSV replic up)
Oc1ccc(Cl)cc1C=Nc1ccc2c3c(cccc13)CC2	H9c2 protect 90.6
COc1ccccc1CNC(=O)Cc1c[nH]c2ccccc12	V-ATPase pHluor 13 (no result: HSV replic up)
O=C(NNc1c2ccccc2nc2ccccc12)c1cccc(O)c1	H9c2 protect 51.2
COc1ccccc1C(=O)OCC(=O)NC1CCCC1	V-ATPase pHluor 258.9 (no result: HSV replic up)
Cc1ccc(C(=O)CC(=O)COc2ccc(Cl)cc2)cc1	H9c2 protect 72.1
CCn1c(=O)c([N+](=O)[O-])c(Cl)c2ccccc21	V-ATPase pHluor 20.5
CSc1nc2sc3c(c2c(=O)[nH]1)CCC3	H9c2 protect 52.0
COc1cc(NC(=O)c2cc([N+](=O)[O-])ccc2NC(=O)CN2CCN(c3ccccn3)CC2)cc(OC)c1	H9c2 protect 55 (no result: HSV replic up)
Cc1oc2c(CN3CCCCC3C)c(O)ccc2c(=O)c1-c1ccccc1 (configuration not stated)	none (no result: HSV replic up)
O=C(CCc1nc2ccccc2c(=O)[nH]1)Nc1cccc(S(=O)(=O)N2CCOCC2)c1	none (no result: p-CIP stab down, HSV replic up)
COC(=O)CCn1[nH]c(=O)c2ccccc2c1=O	none
O=C(COC(=O)c1c2c(nc3ccccc13)/C(=C/c1cccc([N+](=O)[O-])c1)CCC2)NC1CCS(=O)(=O)C1 (configuration not stated)	H9c2 protect 59
CCc1ccccc1NC(=O)CCC(=O)c1cccs1	none (no result: HSV replic up)
COc1ccc(-c2cc(NC(C)=O)c3ncc(-c4ccc(OC)c(OC)c4)n3c2)cc1OC	H9c2 protect 66.8 (no result: V-ATPase pHluor, beta cell repl, p-CIP stab down, Yeast superoxide, HSV replic up)
CCC(=O)Nc1ccc(Nc2nc(C)c([N+](=O)[O-])c(Nc3ccc(NC(=O)CC)cc3)n2)cc1	H9c2 protect 70.4
O=C(COC(=O)CCc1nc2ccccc2c(=O)[nH]1)Nc1c(Cl)cccc1C(F)(F)F	H9c2 protect 52.1 (no result: p-CIP stab down, HSV replic up)
CN(CCC#N)C(=S)NC(=O)c1ccc(S(=O)(=O)N2CCOCC2)cc1	none
COc1ccc(C(=O)N/N=C/c2cc(Br)ccc2O)cc1OC	H9c2 protect 59.5
COc1ccc2[nH]c3c(c2c1)CCN1C(=O)C(CC(=O)NCCC2=CCCCC2)C[C@H](C(=O)N2CCCCC2)[C@@]31CCc1ccccc1 (some centres not stated)	none (no result: beta cell repl, p-CIP stab down, HSV replic up)
C=CCNc1nc(N)c(C(=C(C#N)C#N)c2ccc(Br)cc2)s1	H9c2 protect 56
Cn1c(=O)[nH]c(=O)c2c1nc(N(CCO)Cc1ccccc1)n2CCCc1ccccc1	H9c2 protect 52 (no result: HSV replic up)
Cc1cc(NC(=O)c2cnn3c(C(F)F)cc(-c4ccccc4)nc23)no1	none
CC(=O)Nc1ccc(S(=O)(=O)N(Cc2ccco2)Cc2cc3ccccc3[nH]c2=O)cc1	H9c2 protect 58.4 (no result: HSV replic up)
COc1ccc(/C=C(\C#N)C(=O)c2c(C)[nH]c3ccccc23)cc1OC	H9c2 protect 54
CCOc1ccc(/C=C2\CCC(C3CCCC3)C2=O)cc1OC (configuration not stated)	none (no result: HSV replic up)
Cc1cccc(-c2nnc3n2N=C(c2ccccc2Br)CS3)c1	beta cell repl 7.3 (no result: HSV replic up)
Cc1ccc(-c2csc3nc[nH]c(=S)c23)cc1C	H9c2 protect 79.8
COc1ccccc1C(=O)OCC(=O)NC(=O)NC1CCCC1	none (no result: V-ATPase pHluor, p-CIP stab down, HSV replic up)
COc1cc(CO)ccc1OCc1nnnn1-c1ccc(C)cc1	none
C=CCN(CC=C)C(=O)c1ccc(OC2CCN(Cc3ccccn3)CC2)cc1	none
COc1ccc(N2CCN(C(=O)c3ccc(Cn4nc(C)c([N+](=O)[O-])c4C)o3)CC2)cc1	none (no result: Yeast superoxide, HSV replic up)
O=c1[nH]n(Cc2ccccc2)c(=O)c2ccccc12	H9c2 protect 56.5
Cc1ccc(-c2n[nH]c(=O)c3ccccc23)c(C)c1	none (no result: HSV replic up)
CC(C)(C)N=Cc1c(O)ccc2oc3c(c12)CCCC3	H9c2 protect 72.7 (no result: HSV replic up)
COCCNC(=O)C1(C)CCN(C(=O)COc2ccc(Cl)cc2Cl)C1 (configuration not stated)	none (no result: V-ATPase pHluor, beta cell repl, p-CIP stab down, Yeast superoxide, HSV replic up)
COC(=O)c1ccc(NC(=O)COC(=O)c2cccc3c(=O)c(C)c(-c4ccccc4)oc23)cc1	none
CCOc1nc2cnccc2n(CC(=O)Nc2cccc(C)c2)c1=O	none (no result: HSV replic up)
CCOC(=O)Cc1c(C)nc2c(-c3ccc(Cl)cc3)c[nH]n2c1=O	H9c2 protect 52 (no result: V-ATPase pHluor, HSV replic up)
CCOC(=O)Cc1csc(NC(=O)NC2(C(F)(F)F)Oc3cc(Cl)c(Cl)cc3O2)n1	H9c2 protect 57
CCn1c2ccccc2c2nc3cc(OC)c(OC)cc3nc21	H9c2 protect 50.9
COc1ccc(CNC(=O)COc2ccc(Br)c(C)c2)cc1	none (no result: HSV replic up)
COC(=O)c1ccccc1NC(=O)c1ccc2nccnc2c1	H9c2 protect 64.2
COc1ccc(-c2cc(C(=O)N3CCN(c4ccccc4)CC3)no2)cc1	none (no result: HSV replic up)
O=C(NC1CCN(C(=O)Nc2cccc(Cl)c2)CC1)C1CCCCC1	V-ATPase pHluor 15.1 (no result: HSV replic up)
CCc1nc2ccc(C(=O)NCc3cccs3)cn2c1N(C)Cc1nccs1	H9c2 protect 48.5 (no result: V-ATPase pHluor, beta cell repl, p-CIP stab down, Yeast superoxide, HSV replic up)
Nc1ccc2c(c1)[nH]c(=O)c1ccccc12	H9c2 protect 68 (no result: beta cell repl, p-CIP stab down, Yeast superoxide, HSV replic up)
COc1cc(C=C2CCCC(=Cc3ccc(OCC4CO4)c(OC)c3)C2=O)ccc1OCC1CO1 (configuration not stated)	H9c2 protect 81 (no result: beta cell repl, p-CIP stab down, Yeast superoxide, HSV replic up)
CCCCCCn1nc(C(=O)OCC(=O)c2c(N)n(C)c(=O)n(C)c2=O)c2ccccc2c1=O	none
COc1ccc(OC)c(S(=O)(=O)Nc2ccc(Oc3ccccc3)cc2)c1	V-ATPase pHluor 13.4
COc1ccc2c(c1OC)C(=O)N1c3ccccc3C(=O)N(c3ccc(F)cc3)C21 (configuration not stated)	none
CCCCn1c(SCC(=O)c2ccc(O)cc2O)nc2cc(S(N)(=O)=O)ccc21	none (no result: HSV replic up)
Cc1cccc(NC(=O)c2nc[nH]c2C(=O)NCCCCNC(=O)c2[nH]cnc2C(=O)Nc2cccc(C)c2)c1	H9c2 protect 56 (no result: p-CIP stab down, HSV replic up)
